# Test results from ChEMBL document CHEMBL1961873, “Compounds: GSK PKIS; Assays: Nanosyn kinase panel” (2012).
# Experiments:
# [1] = target: Serine/threonine-protein kinase MRCK alpha (Homo sapiens) (UniProt Q5VT25); details: at 0.1 µM
# [2] = target: Serine/threonine-protein kinase MRCK alpha (Homo sapiens) (UniProt Q5VT25); details: at 1 µM
# [3] = target: Serine/threonine-protein kinase MRCK beta (Homo sapiens) (UniProt Q9Y5S2); details: at 0.1 µM
# [4] = target: Serine/threonine-protein kinase MRCK beta (Homo sapiens) (UniProt Q9Y5S2); details: at 1 µM
# [5] = target: Ribosomal protein S6 kinase alpha-5 (Homo sapiens) (UniProt O75582); details: at 0.1 µM
# [6] = target: Ribosomal protein S6 kinase alpha-5 (Homo sapiens) (UniProt O75582); details: at 1 µM
# [7] = target: Ribosomal protein S6 kinase alpha-4 (Homo sapiens) (UniProt O75676); details: at 0.1 µM
# [8] = target: Ribosomal protein S6 kinase alpha-4 (Homo sapiens) (UniProt O75676); details: at 1 µM
# [9] = target: Ribosomal protein S6 kinase beta-1 (Homo sapiens) (UniProt P23443); details: at 0.1 µM
# [10] = target: Ribosomal protein S6 kinase beta-1 (Homo sapiens) (UniProt P23443); details: at 1 µM
# [11] = target: T1, 3-phosphoinositide-dependent protein kinase 1 (Homo sapiens) (UniProt O15530); details: at 0.1 µM;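 further: values are mean inhibition of PDK1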
# T1 sequence (whole entry): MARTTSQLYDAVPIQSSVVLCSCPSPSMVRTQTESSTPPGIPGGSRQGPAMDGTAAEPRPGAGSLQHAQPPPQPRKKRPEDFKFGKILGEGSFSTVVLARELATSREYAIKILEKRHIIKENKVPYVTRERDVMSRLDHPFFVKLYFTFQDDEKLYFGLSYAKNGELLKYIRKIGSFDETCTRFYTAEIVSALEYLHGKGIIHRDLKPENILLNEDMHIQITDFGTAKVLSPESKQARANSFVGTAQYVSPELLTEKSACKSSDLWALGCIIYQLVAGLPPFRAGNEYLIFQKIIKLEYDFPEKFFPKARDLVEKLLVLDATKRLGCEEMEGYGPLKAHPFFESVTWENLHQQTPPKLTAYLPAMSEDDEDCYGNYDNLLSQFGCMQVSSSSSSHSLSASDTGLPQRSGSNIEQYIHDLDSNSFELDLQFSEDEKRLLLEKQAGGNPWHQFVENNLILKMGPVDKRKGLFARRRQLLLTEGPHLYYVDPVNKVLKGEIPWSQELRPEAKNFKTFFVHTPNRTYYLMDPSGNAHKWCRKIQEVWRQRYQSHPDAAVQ
# [12] = target: cAMP-dependent protein kinase catalytic subunit alpha (Homo sapiens) (UniProt P17612); details: at 0.1 µM
# [13] = target: cAMP-dependent protein kinase catalytic subunit alpha (Homo sapiens) (UniProt P17612); details: at 1 µM
# [14] = target: Protein kinase C alpha type (Homo sapiens) (UniProt P17252); details: at 0.1 µM
# [15] = target: Protein kinase C alpha type (Homo sapiens) (UniProt P17252); details: at 1 µM
# [16] = target: Protein kinase C beta type (Homo sapiens) (UniProt P05771); details: at 0.1 µM
# [17] = target: Protein kinase C beta type (Homo sapiens) (UniProt P05771); details: at 1 µM
# [18] = target: Protein kinase C eta type (Homo sapiens) (UniProt P24723); details: at 0.1 µM
# [19] = target: Protein kinase C eta type (Homo sapiens) (UniProt P24723); details: at 1 µM
# [20] = target: Protein kinase C gamma type (Homo sapiens) (UniProt P05129); details: at 0.1 µM;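 further: values are mean percent inhibition of PKC gamma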
# Ribosomal protein S6 kinase beta-1 (Homo sapiens), sequence (P23443 whole entry, looked up): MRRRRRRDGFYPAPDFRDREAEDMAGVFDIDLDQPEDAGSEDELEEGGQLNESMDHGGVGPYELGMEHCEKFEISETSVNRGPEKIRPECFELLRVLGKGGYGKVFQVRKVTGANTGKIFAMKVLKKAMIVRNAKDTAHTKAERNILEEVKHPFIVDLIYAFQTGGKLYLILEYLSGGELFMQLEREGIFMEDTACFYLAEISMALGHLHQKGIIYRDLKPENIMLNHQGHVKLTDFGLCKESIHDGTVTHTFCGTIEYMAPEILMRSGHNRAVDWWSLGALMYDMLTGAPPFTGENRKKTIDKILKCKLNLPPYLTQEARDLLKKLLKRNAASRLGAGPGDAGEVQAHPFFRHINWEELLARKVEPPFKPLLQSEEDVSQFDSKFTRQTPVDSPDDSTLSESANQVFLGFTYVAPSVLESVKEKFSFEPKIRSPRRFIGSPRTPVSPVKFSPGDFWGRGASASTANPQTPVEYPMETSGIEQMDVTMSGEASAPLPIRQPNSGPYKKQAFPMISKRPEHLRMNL
# Serine/threonine-protein kinase MRCK beta (Homo sapiens), sequence (Q9Y5S2 whole entry): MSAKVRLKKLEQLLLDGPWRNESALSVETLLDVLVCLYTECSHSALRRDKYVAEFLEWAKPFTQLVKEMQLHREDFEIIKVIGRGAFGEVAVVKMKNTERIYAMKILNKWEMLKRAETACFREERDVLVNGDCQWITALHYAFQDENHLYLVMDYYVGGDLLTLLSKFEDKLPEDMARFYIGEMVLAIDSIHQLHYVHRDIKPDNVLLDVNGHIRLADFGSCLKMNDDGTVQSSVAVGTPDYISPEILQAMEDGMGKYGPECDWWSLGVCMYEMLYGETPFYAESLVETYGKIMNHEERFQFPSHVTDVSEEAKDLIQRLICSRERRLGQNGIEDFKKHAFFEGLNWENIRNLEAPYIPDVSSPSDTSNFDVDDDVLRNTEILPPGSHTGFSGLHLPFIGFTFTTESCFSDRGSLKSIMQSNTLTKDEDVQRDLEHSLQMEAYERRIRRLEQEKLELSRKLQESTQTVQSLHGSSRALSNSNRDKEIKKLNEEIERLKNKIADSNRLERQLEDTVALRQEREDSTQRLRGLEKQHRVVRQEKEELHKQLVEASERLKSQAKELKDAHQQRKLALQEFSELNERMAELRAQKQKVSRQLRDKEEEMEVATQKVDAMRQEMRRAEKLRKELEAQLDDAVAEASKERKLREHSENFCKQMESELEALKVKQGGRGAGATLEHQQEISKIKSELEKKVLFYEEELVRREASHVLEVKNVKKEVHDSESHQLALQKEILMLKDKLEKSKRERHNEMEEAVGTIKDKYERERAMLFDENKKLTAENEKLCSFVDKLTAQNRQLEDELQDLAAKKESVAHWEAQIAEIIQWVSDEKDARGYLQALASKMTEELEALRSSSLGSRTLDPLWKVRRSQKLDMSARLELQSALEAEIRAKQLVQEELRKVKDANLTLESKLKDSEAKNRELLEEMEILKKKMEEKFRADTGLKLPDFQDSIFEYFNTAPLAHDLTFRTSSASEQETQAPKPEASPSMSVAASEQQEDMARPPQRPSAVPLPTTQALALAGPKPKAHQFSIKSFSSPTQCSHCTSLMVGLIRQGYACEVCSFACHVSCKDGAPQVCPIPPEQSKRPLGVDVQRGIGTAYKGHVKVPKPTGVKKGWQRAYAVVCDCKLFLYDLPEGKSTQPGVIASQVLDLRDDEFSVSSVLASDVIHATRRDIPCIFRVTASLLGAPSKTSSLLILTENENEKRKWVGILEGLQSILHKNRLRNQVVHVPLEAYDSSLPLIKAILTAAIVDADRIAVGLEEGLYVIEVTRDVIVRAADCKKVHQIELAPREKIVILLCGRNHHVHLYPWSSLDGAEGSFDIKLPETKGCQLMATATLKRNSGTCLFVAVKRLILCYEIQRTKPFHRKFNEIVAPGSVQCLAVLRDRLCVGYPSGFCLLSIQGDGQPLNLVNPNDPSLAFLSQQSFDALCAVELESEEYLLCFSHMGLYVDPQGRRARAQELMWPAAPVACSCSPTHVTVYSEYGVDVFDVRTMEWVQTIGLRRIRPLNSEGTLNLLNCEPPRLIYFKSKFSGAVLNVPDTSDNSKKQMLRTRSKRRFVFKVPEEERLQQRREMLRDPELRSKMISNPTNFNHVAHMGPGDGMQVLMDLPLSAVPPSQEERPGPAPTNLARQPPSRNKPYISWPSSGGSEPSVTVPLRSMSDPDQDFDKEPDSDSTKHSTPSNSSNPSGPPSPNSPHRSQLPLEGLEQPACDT
# Serine/threonine-protein kinase MRCK alpha (Homo sapiens), sequence (Q5VT25 whole entry): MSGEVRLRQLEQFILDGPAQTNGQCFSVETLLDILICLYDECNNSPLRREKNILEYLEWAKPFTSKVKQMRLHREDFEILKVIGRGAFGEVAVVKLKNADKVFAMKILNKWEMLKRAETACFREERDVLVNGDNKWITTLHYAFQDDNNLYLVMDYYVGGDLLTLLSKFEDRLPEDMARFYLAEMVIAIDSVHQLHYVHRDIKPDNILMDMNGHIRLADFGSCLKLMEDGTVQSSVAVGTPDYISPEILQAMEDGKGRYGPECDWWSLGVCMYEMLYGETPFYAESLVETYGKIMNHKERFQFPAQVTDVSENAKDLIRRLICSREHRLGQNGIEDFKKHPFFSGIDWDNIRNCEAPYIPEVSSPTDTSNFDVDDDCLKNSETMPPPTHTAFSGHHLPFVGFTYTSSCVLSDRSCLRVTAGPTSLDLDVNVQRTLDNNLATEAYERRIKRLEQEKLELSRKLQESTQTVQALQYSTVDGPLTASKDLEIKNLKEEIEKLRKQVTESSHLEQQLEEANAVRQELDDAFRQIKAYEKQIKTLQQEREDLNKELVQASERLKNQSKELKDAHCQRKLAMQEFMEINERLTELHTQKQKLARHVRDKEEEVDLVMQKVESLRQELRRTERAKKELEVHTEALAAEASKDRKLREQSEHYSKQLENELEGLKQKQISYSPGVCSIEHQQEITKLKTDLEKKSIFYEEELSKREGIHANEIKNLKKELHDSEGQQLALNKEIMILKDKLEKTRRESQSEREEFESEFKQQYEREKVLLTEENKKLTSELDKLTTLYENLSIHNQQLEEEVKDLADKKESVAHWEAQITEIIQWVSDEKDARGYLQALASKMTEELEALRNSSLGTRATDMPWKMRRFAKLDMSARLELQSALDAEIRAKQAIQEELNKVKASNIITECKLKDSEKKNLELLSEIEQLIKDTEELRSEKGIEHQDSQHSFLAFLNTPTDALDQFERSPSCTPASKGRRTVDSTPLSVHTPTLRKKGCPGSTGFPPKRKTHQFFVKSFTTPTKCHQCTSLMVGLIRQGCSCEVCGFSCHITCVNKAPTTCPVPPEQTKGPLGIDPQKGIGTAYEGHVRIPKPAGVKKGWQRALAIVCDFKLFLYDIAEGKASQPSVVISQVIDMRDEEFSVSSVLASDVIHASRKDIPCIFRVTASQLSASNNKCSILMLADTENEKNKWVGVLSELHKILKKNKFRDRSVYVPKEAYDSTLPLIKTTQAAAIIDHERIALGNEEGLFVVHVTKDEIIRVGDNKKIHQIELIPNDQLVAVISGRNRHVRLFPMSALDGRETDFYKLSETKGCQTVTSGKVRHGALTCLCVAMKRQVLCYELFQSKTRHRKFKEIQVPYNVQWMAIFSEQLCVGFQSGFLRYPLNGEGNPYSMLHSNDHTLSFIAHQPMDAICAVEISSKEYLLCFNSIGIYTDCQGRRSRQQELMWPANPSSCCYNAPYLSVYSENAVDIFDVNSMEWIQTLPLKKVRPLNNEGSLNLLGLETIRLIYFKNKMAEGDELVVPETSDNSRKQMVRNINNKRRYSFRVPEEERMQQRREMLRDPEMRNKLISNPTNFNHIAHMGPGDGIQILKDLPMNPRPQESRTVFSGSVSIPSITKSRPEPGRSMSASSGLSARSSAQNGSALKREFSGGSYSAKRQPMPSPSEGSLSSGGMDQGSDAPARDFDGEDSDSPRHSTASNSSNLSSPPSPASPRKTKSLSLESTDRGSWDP
SMILES,inhibition [1] [%],inhibition [2] [%],inhibition [3] [%],inhibition [4] [%],inhibition [5] [%],inhibition [6] [%],inhibition [7] [%],inhibition [8] [%],inhibition [9] [%],inhibition [10] [%],inhibition [11] [%],inhibition [12] [%],inhibition [13] [%],inhibition [14] [%],inhibition [15] [%],inhibition [16] [%],inhibition [17] [%],inhibition [18] [%],inhibition [19] [%],inhibition [20] [%]
Cc1ccc2c(-c3ccnc(Nc4ccccc4)n3)c(-c3ccc(F)cc3)nn2n1,1.01,7.71,1.04,1.94,3.46,3.65,0.97,3.78,1.87,3.16,2.18,1.83,4.25,1.15,11.3,1.13,6.49,0.7,1.97,2.27
COc1cc2c(cc1Nc1nc(Nc3ccsc3C(N)=O)c3cc[nH]c3n1)N(C(=O)CN(C)C)CCC2(C)C,2.48,6.74,4.54,14.9,4.6,8.3,5.18,13.8,2.7,4.93,2.56,2.98,8.67,4.21,34.3,2.16,3.73,6.04,9.1,8.05
CCN1CCC(CC(=O)Nc2n[nH]c3nnc(-c4cccc(F)c4F)cc23)CC1,-3.37,0.57,0.12,0.92,0.93,-0.87,2.22,1.55,0.65,0.08,1.89,1.6,3.23,0.66,1.58,2.14,0.03,1.63,3.3,3.44
Nc1ncc(-c2cccc(S(N)(=O)=O)c2)c2scc(-c3ccc(F)c(Cl)c3)c12,-3.16,7.9,0.86,0.71,2.3,0.77,3.08,2.86,1.63,0.72,1.01,3.02,3.59,-0.67,2.74,-0.08,0.9,4.76,6.59,-0.92
CNC(=O)c1cncc(/C=C/c2ccccc2Cl)c1,1.52,2.33,-0.05,0.26,3.05,3.68,1.83,1.78,0.27,0.23,-0.25,1.4,3.17,0.42,-0.07,2.7,5.12,1.33,2.39,3.03
N#Cc1c(NC(=O)c2ccc(F)cc2)sc2c1CCCC2,0.16,-0.05,-0.27,1.57,1.16,2.08,0.1,2.25,-0.29,0.86,0.85,1.5,2.64,0.43,-0.26,-1.4,2.12,3.5,2.09,0.54
N#Cc1c(NC(=O)CN2CCOCC2)sc2c1CCCC2,0.22,2.63,0.43,0.37,3.16,3.12,2.5,2,2.57,1.13,2.07,2.3,1.82,2.23,5.72,0.89,2.05,5.18,3.17,3.77
CC1=C(C(=O)Nc2cc(Cl)c3[nH]ncc3c2)C(c2ccc(C(F)(F)F)cc2)CC(=O)N1 (stereo not given),17.2,64.6,23.8,65.5,56.3,81.7,32.4,68.9,8.47,41.7,1.84,21.8,71,0.91,1.52,0.15,2.02,5.7,39.1,3.92
NS(=O)(=O)c1ccc(Nc2ncc(-c3ccccc3)o2)cc1,-0.91,-1.21,0.24,1.14,3.01,4.81,3,5.37,2.3,3.51,4.51,1.3,3.27,0,1.96,-0.16,1.54,3.2,1.9,1.28
COc1ccc(-c2cc3c(N)ncnc3o2)cc1,1.37,-2.67,1.33,-0.07,-2.51,-3.04,-0.05,-0.35,-0.5,-0.54,-0.95,-0.06,0.18,-0.88,3,-0.74,-2.12,-4.39,-1.49,0.2
CC(=O)Nc1cccc(C#Cc2cncnc2Nc2ccc(OCc3cccc(F)c3)c(Cl)c2)c1,1.39,0.82,1.53,1.93,-3.6,-3.85,1.16,2.5,2.04,2.07,2.17,2.17,4.12,0.9,2.2,0.65,0.21,0.22,-0.44,3.94
COc1ccc(-c2cc(-c3c[nH]nc3-c3ccccn3)ccn2)cc1,-0.6,3.02,-0.39,0.6,4.28,4.22,3.45,4.77,2.32,3.73,2.34,2.05,3.35,0.46,2.09,1.41,3.92,4.04,5.03,1.23
FC(F)(F)c1cccc(-c2nn3ncccc3c2-c2ccnc(Nc3ccc4c(c3)OCCO4)n2)c1,0.13,0.81,-0.8,1.29,1.59,1.24,0.3,3.51,1.22,-0.48,0.71,1.01,2.39,0.53,1.32,0.07,-2.34,2.1,1.3,0.03
COc1cc(Nc2nccc(Nc3ccc4c(C)n[nH]c4c3)n2)cc(OC)c1OC,1.61,-0.15,1.88,1.78,3.58,2.96,1.54,2.58,0.65,1.09,2.76,2.38,14,1.29,10.2,1.4,1.99,3.09,-1.03,3.2
NS(=O)(=O)c1ccc(N/N=C2\C(=O)Nc3ccc4ncccc4c32)cc1,1.68,13.5,0.55,7.07,5.1,14.5,20.4,61.2,2.37,12.1,20.8,1.4,3.13,0.41,3.78,-0.44,-0.03,2.36,3.07,0.51
CN1CCC(n2cnc(-c3ccc(F)cc3)c2-c2ccnc(N)n2)CC1,1.47,1.4,-1.13,1.3,0.55,2.23,0.42,3.67,-0.73,1.36,3.73,3.06,7.95,1.23,10.6,0.83,7.02,3.71,4.79,0.37
CNC(=O)c1cccc(C#Cc2cncnc2Nc2ccc(OCc3cccc(F)c3)c(Cl)c2)c1,-0.5,1.42,-0.81,-3.2,-0.16,-0.2,0.45,1.97,0.88,0.77,1,1.13,0.28,-0.17,0.64,0.07,1.77,1.23,-0.12,0.99
CCn1c(-c2nonc2N)nc2c(C#CC(C)(C)O)ncc(OC3CCNCC3)c21,8.47,33.8,2.8,22.5,2.46,11.8,3.66,14.9,4.92,26.5,2.52,62.4,89.9,3.68,30.4,41.8,73.2,89.7,99.9,35.1
COc1ccc(-c2nn3ncccc3c2-c2ccnc(Nc3ccc4c(c3)OCCO4)n2)cc1,-0.27,-2.49,0.2,0,0.41,-0.38,1.07,-0.23,0.77,-0.95,-0.83,0.73,2.32,-1.17,0.51,-1.85,3.69,1.65,2.32,0.61
CN1CCC(n2cnc(-c3ccc(F)cc3)c2-c2ccnc(Nc3ccccc3)n2)CC1,0.81,10.7,1.12,2.04,1.99,3.4,1.72,3.56,0.19,1.05,3.8,2.92,16.7,19.4,65.2,16.1,51,2.14,2.72,5.68
COc1cccc(-c2c[nH]c3c(N/N=C/c4ccncc4)ncnc23)c1,0.71,6.35,0.92,5.25,8.98,9.82,2.85,4.13,2.85,8.54,6.08,1.57,3.93,0.02,4.24,2.33,4.29,2.72,1.53,2.27
CC(C)(CO)CNC(=O)c1ccc2c(c1)/C(=N/Nc1ccc(S(N)(=O)=O)cc1)C(=O)N2,-0.66,-2.01,0.21,1.07,0.88,0.97,1.15,6.02,-0.13,2.2,13.1,0.87,1.58,-0.39,0.27,-0.69,0.02,2.86,-0.08,1.72
COc1ccc2[nH]c3c4[nH]c5ccc(OC)cc5c4c4c(c3c2c1)C(=O)NC4=O,0.84,11.8,-0.86,2.96,18.7,48.4,11.8,45.3,45.6,83.6,29.8,4.03,17.2,4.27,28.7,1.55,8.91,3.82,19.5,4.07
Nc1nc(-c2cccc(Cl)c2)c(-c2ccc3ncccc3n2)s1,-0.36,5.58,-0.33,0.87,9.72,9.28,2.91,3.45,1.21,3.77,0.49,2.34,4.12,1.05,1.4,2.33,4.87,5.47,7.42,1.18
